Sampled rows, rich in hits. Any-hit rate of the full collection: about 2.9%.
TRPML1 blocker: human mucolipin-1 channel inhibition | TRPML1-inducible cells, Ca2+ dye fluorescence, FDSS; active compounds read low; inhibition of EC80 agonist-evoked calcium signal | activity change, negative = inhibition, % (test concentration not listed) | 390,000 compounds, 0.02% hits | AID 624415; in the data active means activity change below about -50%; inconclusive means between about -30% and that limit;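 further: stimulus is agonist 54-4 at its EC80 concentration; on the % scale 0 is the no-effect control and ±100 the full control effect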
Target sequence (Q9GZU1 whole entry, looked up): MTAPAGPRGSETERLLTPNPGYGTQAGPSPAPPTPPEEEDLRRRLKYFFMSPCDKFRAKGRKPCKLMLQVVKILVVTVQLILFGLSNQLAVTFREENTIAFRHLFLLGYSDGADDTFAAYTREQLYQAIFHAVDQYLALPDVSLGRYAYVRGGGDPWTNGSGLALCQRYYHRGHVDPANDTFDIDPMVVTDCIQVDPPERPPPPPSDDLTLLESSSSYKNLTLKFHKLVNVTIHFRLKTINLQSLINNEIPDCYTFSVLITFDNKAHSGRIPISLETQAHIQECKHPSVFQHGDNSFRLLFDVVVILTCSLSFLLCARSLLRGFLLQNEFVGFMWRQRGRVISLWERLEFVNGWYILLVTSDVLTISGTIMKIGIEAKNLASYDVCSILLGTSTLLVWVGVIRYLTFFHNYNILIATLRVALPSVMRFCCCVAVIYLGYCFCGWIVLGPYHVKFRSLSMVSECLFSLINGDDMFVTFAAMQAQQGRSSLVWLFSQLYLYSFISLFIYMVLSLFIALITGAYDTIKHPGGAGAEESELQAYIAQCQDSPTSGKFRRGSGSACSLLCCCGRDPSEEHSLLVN
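Calcium fluorescence in TRPML1-DL cells induced overnight with Tet: a 110 s read after compound pin addition, then a 110 s antagonist read after challenge with 54-4 at 4 uM final (EC80).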
D3 ag: D3 dopamine receptor (human) agonism; max activation, %; P35462; 410,000 compounds, 0.58% hits; AID 652048; D3R DiscoveRx beta-arrestin cells, luminescence, 90 min; in the data active means max activation above about 30%; further: 0% is about no effect
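Agonist-mode cell screen: cells plated at 1500/well and incubated overnight at 37 °C, then exposed to library compounds for 90 min at 37 °C. Detection reagent was added for 30–60 min at room temperature, and luminescence was read.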
TRPML1 ag: activates the human TRPML1 channel; Q9GZU1; TRPML1-expressing cells, Ca2+ dye fluorescence, FDSS; activation, % (test concentration not listed); 410,000 compounds, 0.12% hits; in the data active means activation above about 50%; inconclusive means mostly about 30% to 49%; further: 0% is about no effect
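In this qHTS format, compounds were pin-transferred onto Ca8-dye-loaded TRPML1-DL cells induced with Tet overnight, and intracellular Ca2+ fluorescence was recorded kinetically for 110 s after a 10 s baseline. A subsequent 4uM final 54-4 (EC80) addition followed by a second 110 s read served as the antagonist phase.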
D3 antag: blocks the human D3 dopamine receptor. P35462. D3R cells, DiscoveRx beta-arrestin luminescence, antagonist mode; active compounds read low. max response, negative = inhibition, %. 360,000 compounds, 2.5% hits. AID 652054; in the data active means max response below about -50%; inconclusive means no clear call, values can overlap the other calls; further: on the % scale 0 is the no-effect control and ±100 the full control effect
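Cells expressing the human receptor were seeded at 1500 cells/well, incubated overnight at 37 degrees C in 5% CO2, then exposed to library compounds with dopamine controls for 90 minutes at 37 degrees C before luminescent detection.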
Numbers without * were called inactive; u = inconclusive; x = no result given; ! = not active in a repeat.

SMILES | TRPML1 blocker | D3 ag | TRPML1 ag | D3 antag
Cc1ccc(/C=N/NC(=O)c2c[nH]c3ccccc23)s1 | -7.6 | -15.5 | -0.9 | -19.0
CC(C)=N/N=C1/NC(=O)C(c2ccc(Cl)cc2)S1 (stereo not given) | -2.7 | -9.2 | 0.2 | -95.8*
CCCCN(C(=O)CSc1nnc2ccccn12)c1c(N)n(Cc2ccccc2)c(=O)[nH]c1=O | -2.7 | -4.1 | -0.7 | -20.4
Fc1ccc(-c2cc3nc4c(c(N5CCOCC5)n3n2)CCCC4)cc1 | 2.2 | 47.1* | -0.5 | 45.7
SC(COCc1ccccc1)CN1CCN(Cc2ccc3c(c2)OCO3)CC1 (stereo not given) | -2.2 | -16.3 | -0.2 | -55.2*
O=C(CSc1nnc(NC(=O)C2CCC2)s1)Nc1ccc(N2CCOCC2)cc1 | -9.7 | -10.7 | 1.3 | -72.8*
Cc1c(CCNC(=O)C(C)(C)C)sc2nc(-c3ccc(F)cc3)nn12 | 0.5 | 1.4 | 2.6 | x
CCN(c1ccccc1)S(=O)(=O)c1ccc(F)cc1 | 1.6 | 1.3 | 0.8 | -52.5*
O=C1c2ccccc2C(=O)N1SC1CCCCC1 | 16.2 | 1.2 | 1.0 | -91.7*
Cc1ccc(C)c(N2CCN(C(=O)C3CCCN(c4ncnc5c4nc4n5CCCCC4)C3)CC2)c1 (stereo not given) | -0.8 | 31.5* | -0.3 | 59.5
CC(=O)Nc1ccc(Sc2ncccc2C(=O)Nc2ccc(OC(F)(F)F)cc2)cn1 | -7.5 | -2.2 | 51.9* | -20.9
O=C(CCC(=O)CCN1CCCCC1)CCN1CCCCC1 | -1.4 | -0.9 | 1.4 | -66.7*
CC1Sc2ccccc2N(CC(=O)N(C(C)C)C(C)C)C1=O (stereo not given) | 0.6 | -3.0 | 2.8 | -70.3*
CCn1c(O)c(C2=c3ccccc3=NC2=O)c2cc(Br)ccc21 | -3.2 | -6.8 | 0.9 | -80.3*
COc1ccc(C(NC(=O)C2CCN(CCOc3ccccc3)CC2)c2ccccn2)cc1 (stereo not given) | -4.4 | 4.5 | 0.2 | u
CCc1ccc(CNC(=O)CN2C(=O)CCn3nc(-c4cn(C)c5ccccc45)cc32)cc1 | -2.6 | -8.2 | 0.1 | x
CCN(CC)C(=O)c1[nH]cnc1C(=O)N[C@@H](C)C(=O)OCc1ccccc1 | -8.1 | -7.9 | -0.6 | -29.3
COc1ccc(S(=O)(=O)Nc2cccc3cccnc23)cc1 | 2.1 | x | 3.3 | x
O=C(Nc1ccc(/C=C/c2ccc(NC(=O)c3cc(S(=O)(=O)O)c4cccnc4c3O)cc2S(=O)(=O)O)c(S(=O)(=O)O)c1)c1cc(S(=O)(=O)O)c2cccnc2c1O | x | -20.1 | x | x
CCOC(=O)c1c(NC(=O)c2cccs2)sc(CC)c1-c1cccs1 | -20.2 | 61.6* | 2.4 | 30.7
COc1cc(SC)ccc1C(=O)N1CCn2c3c(c4cc(C)ccc42)CCCC31 (stereo not given) | 3.4 | -4.2 | 0.4 | x
Cc1ccc2nc(-c3ccccc3)cc(C(=O)N3CCN(c4ccccc4O)CC3)c2c1 | 4.2 | 31.4* | -0.2 | 37.3
Cc1cc(S(=O)(=O)C(CNC(=O)COc2ccc(Cl)cc2)c2cccs2)ccc1F (stereo not given) | -23.6 | 9.2 | 0.0 | x
COc1ccc(CN2CCc3ccc(NC(=O)CCc4ccccc4OC)cc3C2)c(O)c1 | 14.8 | -15.2 | 0.0 | -14.6
Cc1sc2c(c1C)c(=O)n(-c1ccc(Cl)cc1)c(=O)n2Cc1cc(=O)n2ccccc2n1 | -14.4 | 3.2 | -1.2 | -54.5*
SMILES | TRPML1 blocker | D3 ag | TRPML1 ag | D3 antag
COc1ccc(CCNC(=O)c2cc(-c3ccc(C)c(C)c3)nc3ccccc23)cc1OC | 56.9 | -11.3 | 0.8 | x
CSCCCN1CCCC(CO)(Cc2ccccc2F)C1 (stereo not given) | -3.7 | -7.4 | 0.3 | -56.2*
CCOC(=O)C1Nc2ccccc2C2C(O)C(O)CC12 (stereo not given) | -9.2 | -34.3 | 0.5 | -52.0*
CCCCOc1ccc(OCCCN2CCOCC2)cc1 | 1.0 | 87.3*! | 0.1 | 4.9
Cc1ccc(SCc2cc(=O)[nH]c(Nc3nc(C)c4cccc(C)c4n3)n2)cc1 | 1.1 | -7.4 | -0.2 | -84.5*
Cc1ccc(S(=O)(=O)Nc2cc(Br)cc3cccnc23)cc1 | 7.7 | x | 0.3 | x
c1ccc2c(c1)sc[n+]2CCC1CCCCC1 | x | x | 0.3 | x
Cc1cccc2sc(NNC(=O)c3cc(-c4cccs4)nc4ccccc34)nc12 | -6.2 | 46.1* | -0.8 | 126.4
Cc1cc(CSc2nc(C)cc(=O)[nH]2)c2ncccc2c1 | 60.2 | 30.6* | -1.1 | 13.0
CNC(=S)N/N=C/c1ccc(C(C)C)cc1 | 6.3 | 2.3 | -0.5 | -59.2*
O=C(NC1CC(=O)N(c2ccc(F)cc2)C1)c1cc2ccccc2o1 (stereo not given) | -1.1 | -18.7 | -0.1 | x
COc1ccccc1N1CCN(CCN2C(=O)C3CCCCN3C2=O)CC1 (stereo not given) | -6.2 | -20.7 | -1.3 | -79.1*
COc1cccc(/C=N/Nc2ncnc(Cl)c2N)c1O | 28.1 | 12.3 | -0.3 | 10.4
O=C(CN(C(=O)c1cccc([N+](=O)[O-])c1)C1CCCCC1)Nc1ccc(Cl)c([N+](=O)[O-])c1 | -4.3 | -12.3 | -1.1 | -79.1*
CCC1CN(C(=O)N2CCC(C(=O)NCc3cccc(C)c3)CC2)c2ccccc2O1 (stereo not given) | 19.1 | 7.4 | 1.8 | x
CCCOc1ccc(C2C(=O)N(C3CCCCCC3)CC(=O)N2CCC)cc1OC (stereo not given) | -1.6 | -7.3 | -0.6 | x
O=c1c2ccccc2cnn1Cc1n[nH]c(=S)n1-c1ccc(F)c(Cl)c1 | -8.2 | -1.6 | 0.0 | -4.6
COc1ccc(Cl)cc1C=CC=NNS(=O)(=O)c1ccc(C)cc1 | 7.6 | -24.2 | 1.6 | -88.5*
CN1CCN(Cc2nc3c(c(=O)n(C)c(=O)n3C)n2CCCc2ccccc2)CC1 | -6.4 | 0.6 | -1.0 | -52.0*
CC1(Oc2ccccc2-c2ccno2)CCN(Cc2csc3ccccc23)C1 (stereo not given) | x | -21.1 | -0.4 | -77.5*
C=CCn1nc(-c2ccccc2)cc1C(=O)OCC | 15.0 | 40.0* | 3.1 | 111.7
CCCC(O)(CCN1CCCCC1)c1ccc(OCC)cc1 (stereo not given) | 26.4 | -9.0 | 0.4 | -1.8
CC1(C)CC(=O)c2cc(C(=O)Nc3ccccc3Cl)c(=O)n(-c3ccc(Cl)cc3)c2C1 | -12.8 | -3.9 | 0.3 | x
COc1cc(/C=C2/CC/C(=C/c3ccc(O)c(OC)c3)C2=O)ccc1O | x | 9.3 | x | -15.0
O=C1N/C(=C/c2ccc(N3CCCC3)cc2)C(=O)N1c1ccccc1 | 6.8 | -0.3 | 4.4 | -12.8
SMILES | TRPML1 blocker | D3 ag | TRPML1 ag | D3 antag
COc1ccc(NC(=S)Nc2ccc(N)c([N+](=O)[O-])c2)cc1 | -12.0 | -1.1 | -0.4 | -81.9*
CCOC(=O)c1c(C)n(C)c2ccc(OCC(O)Cn3nc(C)cc3C)cc12 (stereo not given) | 4.3 | -3.4 | 1.3 | 37.4
Cc1c(C(=O)N(Cc2ccccc2F)C2CCS(=O)(=O)C2)oc2ccc(F)cc12 (stereo not given) | 16.2 | -7.6 | 0.8 | x
Fc1ccc(Nc2nc3nonc3nc2Nc2cccc(C(F)(F)F)c2)cc1 | -4.3 | -15.8 | 2.3 | x
CC1CCN(CCCNC(=O)c2ccc(CSCc3cccc(Cl)c3)o2)CC1 | 3.7 | -60.3 | 0.3 | -62.0*
CC1=C(CCN2CCN(C3CCCC3)C(CCO)C2)C(C)(C)CCC1 (stereo not given) | 27.4 | -22.9 | -0.2 | -12.1
CC(C)Cc1nc(S(=O)(=O)c2ccc(Cl)cc2)c(N2CCOCC2)o1 | -1.3 | 2.6 | 0.1 | -54.4*
